Potency and outcome data for eleven compounds are collected here from PubChem BioAssay (Tox21).

Inconclusive results are not listed. A structure can be active in one record and inactive in another. Calls of active or inactive are those of the source. Unless noted, the call rests on the fitted dose curve; in most records, active means well fitted curve in the direction sought with a large enough effect in the repeat runs; inconclusive means weak or mixed curves; inactive means no such curve, though single readings can be large; an effect the other way counts as inactive or inconclusive.

Experiment [1] is described as follows: qHTS assay to identify small molecule antagonists of the estrogen related receptor (ERR) signaling pathway from Tox21 library - cell viability counter screen (AID 1224834). Further: nearly all actives have a fitted effect of over 30% in size. An outline of the steps: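 Seeded ERR cells were rested 6 h at 37 C/5% CO2 before compounds, positive and negative controls or DMSO were added. Incubation continued for 17.5 h, and viability was then quantified by CellTiter-Fluor fluorescence.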
Background: qHTS replaces the single test concentration by a dilution series.

Experiment [2] has as its target Luciferin 4-monooxygenase (Photinus pyralis) (UniProt P08659). The experiment is described as follows: qHTS assay to identify small molecule inhibitors of firefly luciferase (AID 1224835). Further: nearly all actives have a fitted effect of over 25% in size. Further: potency means the concentration at half of the fitted maximal effect. An outline of the steps: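 Biochemical qHTS: compounds run as interplate titrations against purified firefly enzyme, with D-luciferin and ATP each at its KM concentration. Light output recorded by CCD imaging.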

Experiment [3] can be described thus: qHTS assay to identify small molecule agonists of the constitutive androstane receptor (CAR) signaling pathway - cell viability counter screen (AID 1224836). Further: series mostly up to about 92 µM; nearly all actives have a fitted effect of over 45% in size. An outline of the steps: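 Fluorescence from CellTiter-Fluor indicates live cells after 23 h exposure. The human hepatoma line expresses hCAR and a CYP2B6-2.2kb reporter. Incubation medium contains 0.75 uM PK11195 (final).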

Experiment [4] deals with Nuclear receptor subfamily 1 group I member 3 (Homo sapiens) (UniProt Q14994). The experiment is described as follows: qHTS assay to identify small molecule antagonists of the constitutive androstane receptor (CAR) signaling pathway (AID 1224838).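 Further: HepG2 cells stably expressing hCAR with CYP2B6 luciferase reporter stimulated by CITCO; nearly all actives have a fitted effect of over 40% in size.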 An outline of the steps: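 Human hepatoma HepG2 cells expressing hCAR and a CYP2B6 promoter (2.2 kb) luciferase construct; compound titration (15 points) with 50 nM CITCO final, 24 h at 37 C/5% CO2; luminescence via ONE-Glo after 30 min at room temperature.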

For experiment [5] the target is unchanged. The experiment is described as follows: qHTS assay to identify small molecule agonists of the constitutive androstane receptor (CAR) signaling pathway (AID 1224839).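 Further: HepG2 cells stably carrying human CAR and a CYP2B6 luciferase reporter; series mostly up to about 92 µM; nearly all actives have a fitted effect of over 15% in size.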 An outline of the steps: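 Stable hCAR/CYP2B6-2.2kb HepG2 line in DMEM with 10% FBS; compounds (15 concentrations) and 0.75 uM PK11195 final, 24 h at 37 C/5% CO2, then ONE-Glo luminescence after 30 min.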

The nature of experiment [6]: qHTS assay to identify small molecule antagonists of the estrogen related receptor signaling pathway with the pleiotropic PPARgamma coactivator (PGC) from Tox21 10K library - cell viability counter screen (AID 1224840; active means well fitted cell-killing curve with a large enough effect in the repeat runs, not every such curve was filed as active; further: nearly all actives have a fitted effect of over 40% in size). An outline of the steps:
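Seeded PGC/ERR cells (2,000/well, 6 h, 37 C/5% CO2) get compound by pin tool; 17.5 h incubation at 37 C; CellTiter-Fluor added, 30 min, fluorescence measured.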

Experiment [7] in a line: qHTS assay to identify small molecule antagonists of the estrogen related receptor signaling pathway with the pleiotropic PPARgamma coactivator (PGC) from Tox21 10K library (AID 1224841; call rule not given here; further: series mostly up to about 92 µM; actives are mostly falling curves and most rising ones were filed inactive; nearly all actives have a fitted effect of over 50% in size). An outline of the steps:
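Test chemicals dissolved in DMSO were applied to pre-incubated (6 h) PGC/ERR cells at 2,000 cells/well for an 18 h, 37 C treatment; reporter luminescence was then read using One-Glo.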

Experiment [8] in a line: qHTS assay to identify small molecule agonists of the estrogen related receptor signaling pathway with the pleiotropic PPARgamma coactivator (PGC) from Tox21 10K library (AID 1224842). Further: nearly all actives have a fitted effect of over 15% in size. An outline of the steps:
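PGC/ERR reporter cell line, 2,000 cells per well, incubated 6 h at 37 C before 23 nL compound in DMSO was added. After 18 h at 37 C, One-Glo luminescence read following 30 min at room temperature.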

In experiment [9] the target is Thyrotropin receptor (Homo sapiens) (UniProt P16473). The experiment is described as follows: qHTS assay to identify small molecule agonists of the thyroid stimulating hormone receptor (TSHR) signaling pathway (AID 1224843; calls by dose curve; further: nearly all actives have a fitted effect of over 45% in size). An outline of the steps:
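HEK293/TSHR, 800 cells/well; cpd 30 min RT; add cAMP-d2 + anti-cAMP-cryptate, 1 h RT; fluorescence read on plate reader. 15-pt titration, n=3.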

The nature of experiment [10]: qHTS assay to identify small molecule agonists of the hypoxia (HIF-1) signaling pathway - cell viability counter screen (AID 1224844; calls by dose curve; further: nearly all actives have a fitted effect of over 50% in size). An outline of the steps:
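HRE-bla ME-180; 0.5% dFBS; cpd 17 h, 37C, 5% CO2; CellTiter-Glo lum., 30 min RT, post-FRET read, same wells.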

A short description of experiment [11]: qHTS assay to identify small molecule agonists of H2AX (AID 1224845; active means well fitted activation curve with a large enough effect in the signal ratio in the repeat runs, not every such curve was filed as active; the % refers to the signal ratio). An outline of the steps: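 Wild-type CHO-K1 cells, plated overnight, exposed 3hr at 37C to 15 concentrations (0.76% DMSO final). Lysed, then HTRF anti-pH2AX (S139) cryptate and anti-H2AX-d2 antibodies, 24 hr room temperature; 665/620 nm emission read.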
A short description of experiment [12]: qHTS assay to identify small molecule agonists of H2AX - cell viability counter screen (AID 1224847; calls by dose curve; further: top concentration of the series differs between compounds; nearly all actives have a fitted effect of over 30% in size). An outline of the steps:
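Viability of CHO-K1 (wild type) cells after 3 hr compound exposure was measured by CellTiter-Glo luminescence.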

Experiment [13] in a line: qHTS assay to identify small molecule antagonists of the estrogen related receptor (ERR) signaling pathway from Tox21 library (AID 1224848). Further: nearly all actives have a fitted effect of over 50% in size. An outline of the steps: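 Compounds dissolved in DMSO are pin-transferred onto ERR reporter cells (2,000 per well) that have settled for 6 h at 37 C. Plates then incubate 18 h at 37 C before ONE-Glo luciferase reagent and a luminescence read 30 min later.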

The nature of experiment [14]: qHTS assay to identify small molecule agonists of the estrogen related receptor (ERR) signaling pathway from Tox21 library (AID 1224849; calls by dose curve; further: nearly all actives have a fitted effect of over 15% in size). An outline of the steps:
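Tox21 compounds tested for ERR agonism in an NTP reporter cell line: 18 h treatment at 37 C, then ONE-Glo luminescence.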

The nature of experiment [15]: qHTS RealTime-Glo MT Cell Viability Assay in HEK293 cells - 32 hour (AID 1224868). Further: top concentration of the series differs between compounds; nearly all actives have a fitted effect of over 50% in size. An outline of the steps:
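Quantitative high-throughput screen of the Tox21 10K library in HEK293: cells and RealTime-Glo reagents plated together, compound added at 5 h, luminescence monitored through 40 h at 37 C.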

The nature of experiment [16]: A CellTox Green Cytotoxicity Assay to monitor cytotoxicity in HEK293 cells - 0 hour (AID 1224869). Further: nearly all actives have a fitted effect of over 50% in size. An outline of the steps: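 Tox21 screen in HEK293: membrane-impermeant cyanine dye fluoresces on binding dead-cell DNA; compound pinned 5 h post-seeding, plates held at 37 C, signal read repeatedly through 40 h.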
Experiment [17] in a line: qHTS RealTime-Glo MT Cell Viability Assay in HepG2 cells - 24 hour (AID 1224867). Further: nearly all actives have a fitted effect of over 50% in size. An outline of the steps:
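Compound treatment began 5 h after plating HepG2 cells (600/well) with NanoLuc luciferase and prosubstrate. Plates stayed at 37 C for 40 h; luminescence was captured at six time points, 0 h through 40 h.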

Experiment [18] in a line: qHTS assay to identify small molecule agonists of the hypoxia (HIF-1) signaling pathway (AID 1224846; active means well fitted activation curve with a large enough effect in the signal ratio in the repeat runs, not every such curve was filed as active; the % refers to the signal ratio). An outline of the steps: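 Reporter induction in HRE-bla ME-180 cells is taken as agonism: cells sit 5 hrs after plating, receive compounds or DMSO only, incubate 17 hrs at 37C under 5% CO2, and are loaded with CCF4-AM for beta-lactamase FRET measurement.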
Experiment [19] in a line: qHTS assay to identify small molecule antagonists of the constitutive androstane receptor (CAR) signaling pathway - cell viability counter screen (AID 1224837). Further: series mostly up to about 92 µM; nearly all actives have a fitted effect of over 45% in size. An outline of the steps: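 To flag cytotoxic false antagonists, HepG2 hCAR/CYP2B6-2.2kb cells were treated 23 hr with 15-concentration compound series and 50 nM CITCO at 37 C/5% CO2; CellTiter-Fluor fluorescence was the measured end point.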

Sequence of Nuclear receptor subfamily 1 group I member 3 (Homo sapiens) (Q14994 whole entry, looked up): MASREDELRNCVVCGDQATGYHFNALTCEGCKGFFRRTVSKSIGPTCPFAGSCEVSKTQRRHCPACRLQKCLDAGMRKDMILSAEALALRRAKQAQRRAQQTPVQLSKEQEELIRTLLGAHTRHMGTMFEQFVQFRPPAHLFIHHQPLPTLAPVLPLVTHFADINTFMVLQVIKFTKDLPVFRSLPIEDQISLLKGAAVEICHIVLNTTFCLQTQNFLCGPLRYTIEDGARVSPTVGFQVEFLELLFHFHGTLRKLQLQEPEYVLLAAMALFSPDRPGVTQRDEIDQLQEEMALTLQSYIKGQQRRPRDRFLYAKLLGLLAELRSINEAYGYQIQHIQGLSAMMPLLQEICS
Sequence of Luciferin 4-monooxygenase (Photinus pyralis) (P08659 whole entry, looked up): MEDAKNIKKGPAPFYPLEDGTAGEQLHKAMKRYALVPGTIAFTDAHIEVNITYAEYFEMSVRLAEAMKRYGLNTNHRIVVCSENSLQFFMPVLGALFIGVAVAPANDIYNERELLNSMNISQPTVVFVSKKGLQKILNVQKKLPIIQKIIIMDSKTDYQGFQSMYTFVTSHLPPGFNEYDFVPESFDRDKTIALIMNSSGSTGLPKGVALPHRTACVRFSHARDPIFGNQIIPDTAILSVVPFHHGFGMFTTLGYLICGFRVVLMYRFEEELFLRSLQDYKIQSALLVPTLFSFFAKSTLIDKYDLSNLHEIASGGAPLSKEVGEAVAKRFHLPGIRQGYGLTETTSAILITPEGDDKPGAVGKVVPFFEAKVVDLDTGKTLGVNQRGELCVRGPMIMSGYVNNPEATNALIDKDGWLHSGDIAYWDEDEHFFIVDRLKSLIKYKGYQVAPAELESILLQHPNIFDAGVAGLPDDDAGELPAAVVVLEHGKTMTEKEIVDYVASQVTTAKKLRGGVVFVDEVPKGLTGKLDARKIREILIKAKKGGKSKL
Sequence of Thyrotropin receptor (Homo sapiens) (P16473 whole entry, looked up): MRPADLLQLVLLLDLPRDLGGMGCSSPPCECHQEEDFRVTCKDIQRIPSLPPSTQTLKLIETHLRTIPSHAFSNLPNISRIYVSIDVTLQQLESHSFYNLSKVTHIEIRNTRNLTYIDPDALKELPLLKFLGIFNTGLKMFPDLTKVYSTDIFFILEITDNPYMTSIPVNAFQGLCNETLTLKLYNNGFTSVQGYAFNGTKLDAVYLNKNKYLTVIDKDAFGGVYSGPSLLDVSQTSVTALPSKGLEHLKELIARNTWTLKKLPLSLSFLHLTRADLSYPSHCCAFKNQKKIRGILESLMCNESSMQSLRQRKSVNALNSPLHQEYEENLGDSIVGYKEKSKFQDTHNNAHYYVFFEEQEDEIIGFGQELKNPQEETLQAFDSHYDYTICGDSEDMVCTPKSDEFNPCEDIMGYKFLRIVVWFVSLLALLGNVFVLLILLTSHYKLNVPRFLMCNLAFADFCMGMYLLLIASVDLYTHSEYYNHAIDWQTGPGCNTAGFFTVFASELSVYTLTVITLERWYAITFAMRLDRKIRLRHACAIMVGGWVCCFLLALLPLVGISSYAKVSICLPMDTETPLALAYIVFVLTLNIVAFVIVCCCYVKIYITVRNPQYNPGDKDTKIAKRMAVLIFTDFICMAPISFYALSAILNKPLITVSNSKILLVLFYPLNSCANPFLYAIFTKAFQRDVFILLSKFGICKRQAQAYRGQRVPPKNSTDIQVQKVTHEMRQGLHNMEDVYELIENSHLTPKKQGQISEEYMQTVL

On to `CC1(C)S[C@@H]2[C@H](NC(=O)COc3ccccc3)C(=O)N2[C@H]1C(=O)O`, for which the Potency entry in experiment [1], in [2], in experiment [3], in experiment [5], in experiment [6] and in [7] was “inactive” each time. The Potency result in experiment [15] was “inactive”. For the same compound, the outcome in [4], in experiment [8], in [9], in [10], in experiment [11] and in [12] was inactive. Besides, the compound was classed as inactive in experiment [13], in experiment [14] and in experiment [16].

With `CN1C(=O)CC[C@H]1c1cccnc1`, the Potency result in experiment [1], in experiment [2], in experiment [3], in experiment [5], in experiment [6] and in experiment [17] was “inactive” in each case. The Potency result in experiment [15] was “inactive”. The outcome in experiment [4], in [9], in experiment [10], in experiment [11], in [12] and in experiment [16] was inactive.

As to `C=C(C)[C@H]1CC=C(C)C(=O)C1`, the Potency result in experiment [1], in experiment [2], in experiment [3], in experiment [6], in experiment [17] and in experiment [15] was “inactive” in each case. Also, the compound was called inactive in [9], in experiment [10], in experiment [11], in experiment [18], in experiment [12] and in [16].

With `CCCCCCCCCCO`, the Potency result in [1], in experiment [2], in experiment [3], in experiment [19], in experiment [6] and in experiment [17] was “inactive” each time. For the same compound, the Potency entry in experiment [15] is “inactive”. Moreover, the outcome in experiment [10], in experiment [11], in experiment [18], in experiment [12] and in experiment [16] was inactive.

Turning to `CCNc1cccc(C)c1`, the Potency result in experiment [1], in experiment [2], in [3], in [5], in experiment [6] and in [7] was “inactive” throughout. Further, the Potency result in experiment [17] and in experiment [15] was “inactive” throughout. Also, the compound was classed as inactive in experiment [4], in experiment [8], in experiment [10], in [11], in [18] and in [12]. Further, the outcome in [13], in experiment [14] and in experiment [16] was inactive.

With `CCOC(=O)c1ccc(N)cc1`, the Potency result in experiment [3], in experiment [19], in experiment [5], in experiment [6], in experiment [17] and in experiment [15] was “inactive” throughout. The call in experiment [4], in [10], in experiment [11] and in [16] was inactive.

On to `CCCCCCCCCCN`, for which the Potency result in experiment [2], in experiment [3], in experiment [19], in [5], in experiment [6] and in experiment [15] was “inactive” each time. The call in experiment [4], in experiment [10], in experiment [11], in [18], in experiment [12] and in [16] was inactive.

For the compound `COc1ccc(N)c(C)c1`, the Potency result in [2], in experiment [3], in experiment [5], in experiment [6] and in experiment [15] was “inactive” throughout. In addition, the compound was called inactive in [4], in experiment [10], in experiment [11], in experiment [18], in experiment [12] and in experiment [16].

`CCCCCCCCCCCCCCCCO`: the Potency result in [2], in [3], in experiment [5], in experiment [6], in experiment [17] and in experiment [15] was “inactive” throughout. Besides, the compound was classed as inactive in experiment [4], in experiment [9], in experiment [10], in experiment [11], in experiment [18] and in [12]. In experiment [16], the compound was called inactive.

For the compound `CSc1ccc(Cl)cc1`, the Potency result in [2], in experiment [3], in experiment [19], in [5], in experiment [6] and in experiment [17] was “inactive” throughout. The Potency entry in experiment [15] was “inactive”. Also, the call in experiment [4], in experiment [9], in experiment [10], in experiment [11], in experiment [18] and in experiment [12] was inactive. Also, the outcome in experiment [16] was inactive.

`CCNc1ccccc1`: the Potency in experiment [2] is 28.8 µM (active) and inactive. Besides, the Potency result in experiment [3], in experiment [19], in experiment [5], in experiment [6] and in experiment [15] was “inactive” each time. Besides, the compound was called inactive in experiment [4], in experiment [9], in experiment [10], in experiment [11], in [18] and in experiment [16].
